Calls of active or inactive are those of the source.
What was measured:
[1] = small molecules captured by biotinylated probe aFSTL3 – biochemical, small-molecule microarray, fluorescence 635/667, stem cell growth factor project, primary screen (AID 1064); conditions: higher = more signal;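 further: measures binding of the biotinylated anti-FSTL3 antibody to printed compounds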
[2] = binders from COS7 lysate, DM2A8 probe, primary screen, torsin A project, cell lysate, small-molecule microarray, fluorescence 635/667 (AID 1065); conditions: higher = more signal, COS7 lysate expressing mutant human TOR1A
[3] = small molecules captured by biotinylated probe aFGF2 – biochemical, small-molecule microarray, fluorescence 635/667, stem cell growth factor project, primary screen (AID 1067); conditions: higher = more signal;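 further: measures binding of biotinylated aFGF2 protein to printed compounds on slides; z-score merges feature fluorescence and signal-to-noise across triplicate slides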
[4] = small molecules captured by biotinylated probe aFGF10 – biochemical, small-molecule microarray, fluorescence 635/667, stem cell growth factor project, primary screen (AID 1071); conditions: higher = more signal;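 further: score merges 667 nm spot intensity and signal to noise from triplicate slides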
[5] = target: Neurogenic locus notch homolog protein 2 (Homo sapiens) (UniProt Q04721); experiment: small molecules binding Notch2 protein – biochemical, small-molecule microarray, 635 nm fluorescence, stem cell growth factors, primary screen (AID 1073); conditions: higher = more signal
Sequence of Neurogenic locus notch homolog protein 2 (Homo sapiens) (Q04721 whole entry, looked up, canonical isoform): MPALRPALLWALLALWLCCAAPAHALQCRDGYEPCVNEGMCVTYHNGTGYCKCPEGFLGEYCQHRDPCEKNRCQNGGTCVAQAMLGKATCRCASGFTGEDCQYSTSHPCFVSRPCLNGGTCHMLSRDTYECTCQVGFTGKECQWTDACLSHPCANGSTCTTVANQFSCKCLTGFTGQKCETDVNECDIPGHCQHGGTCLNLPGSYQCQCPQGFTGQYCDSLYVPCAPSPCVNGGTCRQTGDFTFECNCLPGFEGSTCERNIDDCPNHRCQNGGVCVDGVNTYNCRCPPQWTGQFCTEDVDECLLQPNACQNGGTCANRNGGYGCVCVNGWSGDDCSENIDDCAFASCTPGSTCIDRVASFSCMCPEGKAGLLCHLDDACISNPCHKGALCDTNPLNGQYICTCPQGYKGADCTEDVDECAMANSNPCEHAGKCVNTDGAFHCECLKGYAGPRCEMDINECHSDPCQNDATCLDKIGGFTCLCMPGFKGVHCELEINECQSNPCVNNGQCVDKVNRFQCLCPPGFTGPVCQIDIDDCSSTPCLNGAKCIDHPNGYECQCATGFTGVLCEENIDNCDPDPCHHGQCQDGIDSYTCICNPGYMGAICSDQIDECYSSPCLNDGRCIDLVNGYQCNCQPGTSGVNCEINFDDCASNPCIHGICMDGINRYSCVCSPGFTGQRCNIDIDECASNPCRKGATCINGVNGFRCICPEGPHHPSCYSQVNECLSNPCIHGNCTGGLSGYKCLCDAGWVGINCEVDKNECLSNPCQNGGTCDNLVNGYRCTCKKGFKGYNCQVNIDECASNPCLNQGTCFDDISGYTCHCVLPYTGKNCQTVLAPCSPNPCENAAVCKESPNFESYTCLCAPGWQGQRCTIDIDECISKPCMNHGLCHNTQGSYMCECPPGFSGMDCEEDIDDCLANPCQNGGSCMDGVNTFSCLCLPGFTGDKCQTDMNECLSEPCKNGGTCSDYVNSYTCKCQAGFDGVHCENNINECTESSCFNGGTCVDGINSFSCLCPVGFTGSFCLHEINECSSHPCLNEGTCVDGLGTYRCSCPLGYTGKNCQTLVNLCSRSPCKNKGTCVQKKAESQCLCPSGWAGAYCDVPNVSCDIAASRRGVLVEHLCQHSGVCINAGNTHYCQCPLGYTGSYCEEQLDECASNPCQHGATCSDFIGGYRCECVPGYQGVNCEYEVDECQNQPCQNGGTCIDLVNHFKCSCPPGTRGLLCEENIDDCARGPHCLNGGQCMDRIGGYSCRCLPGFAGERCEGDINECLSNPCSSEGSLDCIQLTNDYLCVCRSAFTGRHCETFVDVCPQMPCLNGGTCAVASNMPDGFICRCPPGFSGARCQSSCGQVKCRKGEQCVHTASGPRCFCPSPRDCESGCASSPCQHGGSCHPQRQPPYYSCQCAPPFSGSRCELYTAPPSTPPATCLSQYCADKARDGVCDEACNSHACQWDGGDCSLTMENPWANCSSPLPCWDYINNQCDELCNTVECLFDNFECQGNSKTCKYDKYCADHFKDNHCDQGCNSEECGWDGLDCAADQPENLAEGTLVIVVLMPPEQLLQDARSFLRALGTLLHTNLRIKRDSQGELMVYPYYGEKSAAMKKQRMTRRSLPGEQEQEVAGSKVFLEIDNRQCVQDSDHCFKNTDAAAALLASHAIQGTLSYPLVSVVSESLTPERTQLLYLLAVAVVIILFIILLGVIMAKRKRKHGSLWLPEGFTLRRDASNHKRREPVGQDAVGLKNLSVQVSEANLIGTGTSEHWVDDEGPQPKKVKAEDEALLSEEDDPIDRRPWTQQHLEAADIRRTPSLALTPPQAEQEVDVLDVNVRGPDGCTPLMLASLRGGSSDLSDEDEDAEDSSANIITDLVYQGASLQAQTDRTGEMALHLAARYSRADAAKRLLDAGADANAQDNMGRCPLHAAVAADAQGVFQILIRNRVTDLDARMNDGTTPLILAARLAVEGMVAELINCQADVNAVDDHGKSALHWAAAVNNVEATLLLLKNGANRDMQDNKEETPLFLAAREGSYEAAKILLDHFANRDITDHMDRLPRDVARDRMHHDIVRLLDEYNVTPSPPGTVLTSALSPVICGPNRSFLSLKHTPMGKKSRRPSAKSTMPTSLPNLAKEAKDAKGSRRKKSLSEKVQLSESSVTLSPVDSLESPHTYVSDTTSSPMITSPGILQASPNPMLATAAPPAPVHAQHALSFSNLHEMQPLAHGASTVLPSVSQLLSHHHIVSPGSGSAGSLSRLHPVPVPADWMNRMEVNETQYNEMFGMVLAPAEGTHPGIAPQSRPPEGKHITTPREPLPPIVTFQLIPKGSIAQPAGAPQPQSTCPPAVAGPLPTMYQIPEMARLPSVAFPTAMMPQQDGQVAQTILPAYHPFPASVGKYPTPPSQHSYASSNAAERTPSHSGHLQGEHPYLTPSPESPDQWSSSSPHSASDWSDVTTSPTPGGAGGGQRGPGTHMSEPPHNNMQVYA

[6] = target: Pro-neuregulin-1, membrane-bound isoform (Homo sapiens) (UniProt Q02297); experiment: small molecules binding neuregulin-1 protein – biochemical, small-molecule microarray, fluorescence 635/667, psychiatric disease protein project, primary screen (AID 1075); conditions: NRG1 binding, 635 nm fluorescence, higher = more signal;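 further: score combines 667 nm spot fluorescence with signal to noise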
Sequence of Pro-neuregulin-1, membrane-bound isoform (Homo sapiens) (Q02297 whole entry, looked up, the tested form may be a part, canonical isoform): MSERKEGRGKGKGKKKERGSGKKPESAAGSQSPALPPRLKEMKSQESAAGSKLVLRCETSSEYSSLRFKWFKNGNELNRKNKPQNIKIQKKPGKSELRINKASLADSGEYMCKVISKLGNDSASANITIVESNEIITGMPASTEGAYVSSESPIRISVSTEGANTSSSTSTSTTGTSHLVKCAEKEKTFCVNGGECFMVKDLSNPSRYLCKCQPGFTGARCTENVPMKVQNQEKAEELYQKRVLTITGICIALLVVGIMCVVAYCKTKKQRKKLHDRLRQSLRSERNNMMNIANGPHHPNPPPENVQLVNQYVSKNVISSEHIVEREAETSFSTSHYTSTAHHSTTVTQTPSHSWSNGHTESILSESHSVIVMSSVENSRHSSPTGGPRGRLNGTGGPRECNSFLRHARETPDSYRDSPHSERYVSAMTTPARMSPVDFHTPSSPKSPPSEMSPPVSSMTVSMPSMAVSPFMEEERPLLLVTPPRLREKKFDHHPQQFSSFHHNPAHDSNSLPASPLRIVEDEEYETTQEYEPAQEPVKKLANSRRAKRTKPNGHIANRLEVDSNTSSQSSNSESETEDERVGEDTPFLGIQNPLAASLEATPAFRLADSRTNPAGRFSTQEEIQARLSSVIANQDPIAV

[7] = test system: Neuregulin-1 EGF-like domain; experiment: small molecules binding NRG1 EGF domain – biochemical, small-molecule microarray, 635 nm fluorescence, primary screen (AID 1081); conditions: higher = more signal;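 further: binding of the protein to compounds printed on small-molecule microarray slides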
[8] = FRG1 expression reporter modulators in myotubes – cell-based, C2C12 myotubes, firefly/Renilla luciferase, luminescence, FRG1 inhibition for FSHD, primary screen (AID 1084); conditions: FRG1 promoter luciferase, higher = more signal, called active from +8 up or from −8 down
[9] = small molecules captured by biotinylated probe aFST – biochemical, small-molecule microarray, fluorescence 635/667, stem cell growth factor project, primary screen (AID 1086); conditions: higher = more signal;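 further: score merges 667 nm fluorescence with signal-to-noise of each printed compound spot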
[10] = binders of probe aHhip on microarray, primary screen, stem cell growth factor project, biochemical, small-molecule microarray, fluorescence 635/667 (AID 1087); conditions: higher = more signal;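 further: score merges spot fluorescence at 667nm with spot signal to noise ratio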

SMILES | composite z-score [1] | composite z-score [2] | composite z-score [3] | composite z-score [4] | composite z-score [5] | composite z-score [6] | composite z-score [7] | z-score [8] | composite z-score [9] | composite z-score [10]
COC(=O)[C@@H]1N=C(c2ccc(OCCCO)cc2)O[C@@H]1c1ccccc1 | 0.497 | -0.0336 | -0.103 | -0.789 | -0.997 | 0.403 | 0.326 | 7.16 (inactive) | -0.456 | 0.176
CC(C)(C)OC(=O)COc1cccc(C(=O)CCN2CCOCC2)c1 | 1.39 | 0.262 | -0.0741 | -0.459 | -0.742 | 0.359 | 0.187 | 1.57 (inactive) | 0.482 | -0.243
CN(C)C(=O)[C@@]1(Cc2ccccc2)N=C(c2ccc(OCCCO)cc2)O[C@H]1c1ccccc1 | 0.558 | 0.459 | 0.133 | 1.24 | 1.5 | 1.18 | 1.29 | -1.57 (inactive) | 0.889 | 0.28
C=CC[C@@H](OC(=O)Nc1ccc(SC)cc1)c1ccc(O)c(F)c1 | 0.401 | 0.601 | -0.0729 | 0.165 | -0.131 | 1.7 | 1.21 | 6.7 (inactive) | -0.277 | -0.0645
CCOC(=O)C[C@H]1[C@H](OC(=O)c2cc3ccccc3oc2=O)[C@@H](NC(=O)c2ccc3ccccc3n2)c2cc(OCCCO)ccc2N1C(=O)Cc1ccc(OC)cc1 | -0.446 | 0.522 | -0.0107 | 0.302 | 0.958 | 1.03 | 0.946 | 0.547 (inactive) | 0.24 | -0.201
CC(C)N1C(=O)C[C@@](C(=O)NC2CC2)(c2ccc([N+](=O)[O-])cc2)[C@H]1c1ccc(CO)cc1 | 0.632 | 0.387 | -0.111 | 0.173 | -0.551 | 1.75 | 1.35 | 0.74 (inactive) | -0.551 | -0.0994
COCCOC(=O)N1C(=O)[C@@]2(c3cc(C#CCC(C(=O)OC)C(=O)OC)ccc31)[C@H](c1ccc(OCCO)cc1)N1[C@H](c3ccccc3)[C@H](c3ccccc3)OC(=O)[C@H]1[C@@H]2C(=O)N1CCc2cc(OC)c(OC)cc2C1 | 0.119 | 0.351 | -0.0985 | 0.953 | 1.21 | 1.54 | 1.25 | 0.913 (inactive) | 0.47 | -0.131
C=CCC(OC(C)=O)[C@@H]1[C@@H](N(Cc2cc3ccccc3o2)C(=O)Cc2ccc(F)cc2)c2cc(OCCCO)ccc2N1C(=O)Cc1ccc2ccccc2c1 (stereo not given in full) | -0.367 | -0.804 | -0.017 | -0.469 | -0.665 | -0.436 | 0.112 | -1.47 (inactive) | 0.0652 | -0.306
CCCC[C@@H](O)C1=C(COC)C[C@H]2C(=O)N(Cc3ccccc3)C(=O)[C@H]2[C@H]1CO | -1.06 | 0.0076 | -0.0969 | 0.58 | 0.395 | 0.179 | 0.159 | 0.646 (inactive) | -0.173 | -0.0645
CN(C)CCCCCCNC(=O)[C@@H]1C[C@@H]2C(=O)N3CCC[C@H]3C(=O)N2[C@@H]1c1cccc(OCCO)c1 | 0.117 | 2.09 | 0.1 | 1.11 | 0.623 | 0.755 | 1.48 | 3.21 (inactive) | 0.518 | -0.0296
N#Cc1ccc(NN2C(C(O)c3ccc(Br)cc3)C=CC3C(=O)N(c4ccccc4)C(=O)C32)cc1 (stereo not given) | 1.36 | 0.288 | 0.254 | 0.73 | 1.58 | 1.74 | 0.976 | -2.87 (inactive) | 0.907 | -0.182
COCC(=C=CC[C@H](O)c1ccc(OCCO)cc1)CCO | -0.144 | 1.12 | -0.161 | 0.592 | 0.124 | 1.64 | 1.42 | 0.461 (inactive) | 0.0418 | -0.0618
CC1CC/C=C\[C@H]2OC34C=CCN(c5ccc6ccccc6c5)C(=O)[C@H]3N(CCCO)C(=O)[C@@H]4C2C(=O)O1 (stereo not given in full) | 0.932 | -0.541 | -0.188 | -1.25 | -0.746 | 1.19 | -0.459 | 2.62 (inactive) | -0.757 | -0.19
COC(=O)[C@@]1(Cc2ccc(F)cc2)[C@H]2c3cc(C(=O)N4CCCC4)n(CCc4c[nH]c5ccccc45)c3C[C@H]2CN1C(=O)c1ccccc1 | 0.484 | 0.246 | 0.0869 | 0.439 | 1.62 | 2.06 | 1.22 | -2.21 (inactive) | 1.05 | 0.245
O=C(C1N=C(c2ccc(OCCCO)cc2)N(c2ccccc2)O1)N1CCCCC1 (stereo not given) | 0.819 | 1.49 | 0.182 | 0.938 | 1.05 | 1.99 | 1.36 | 2.39 (inactive) | 1.13 | -0.0952
[N-]=[N+]=Nc1ccccc1C[C@@]1(C(=O)N2CCOCC2)N=C(c2ccc(OCCCO)cc2)O[C@@H]1c1ccccc1 | -0.4 | -0.121 | 0.0324 | 1.11 | 1.3 | 1.06 | 1.18 | -3.93 (inactive) | 1.71 | -0.112
C=CCC(OC(C)=O)[C@@H]1[C@@H](N(Cc2ccc(-c3ccccc3)cc2)C(=O)c2ccc(-c3ccccc3)cc2)c2cc(OCCCO)ccc2N1C(=O)c1ccc2ccccc2c1 (stereo not given in full) | 0.0946 | 0.107 | -0.128 | 0.178 | -0.443 | -0.227 | -0.896 | 0.807 (inactive) | 0.352 | -0.353

SMILES | composite z-score [1] | composite z-score [2] | composite z-score [3] | composite z-score [4] | composite z-score [5] | composite z-score [6] | composite z-score [7] | z-score [8] | composite z-score [9] | composite z-score [10]
CC(C)[Si]1(C(C)C)OCc2cc(-c3ccc(-c4ccc(Cl)c(Cl)c4)o3)nc(-c3ccccc3)c21 | 0.695 | -0.464 | -0.147 | -0.818 | -1.65 | 0.314 | -0.914 | -0.358 (inactive) | -0.774 | -0.134
COC(=O)[C@@]1(Cc2ccc(OC)cc2)[C@H]2c3cc(C(=O)N4CCCC4)n(CCc4c[nH]c5ccc(OC)cc45)c3C[C@H]2CN1C(=O)c1ccccc1 | 1.49 | 1.14 | 0.204 | 0.686 | 1.74 | 0.898 | 1.16 | 0.49 (inactive) | 1.55 | -0.161
C=C[C@H](C)[C@H](OC(=O)Nc1ccc(SC)cc1)c1ccc(OCCO)cc1 | -0.0439 | 1.18 | -0.1 | 0.406 | -0.34 | 0.745 | 1.15 | 4.38 (inactive) | 0.0319 | 0.0972
COc1ccc([C@H]2OC[C@@H]3C[C@H](Cc4ccccc4)C(=O)N32)cc1 | -0.458 | 0.7 | -0.0376 | 0.219 | 0.423 | -0.465 | 0.684 | 0.18 (inactive) | 0.277 | 0.107
COc1cc2c(cc1O)C=[N+](Cc1sc3ccccc3c1Cl)CC2 | 0.172 | -0.0743 | -0.0999 | 0.1 | 1.06 | -0.102 | 1.48 | 0.432 (inactive) | -0.161 | 0.0178
C=CCN1Cc2ccccc2[C@@H]2OC(c3ccc(OCCCO)cc3)=N[C@]2(CC=C)C1=O | 1.41 | 0.629 | 0.32 | 0.0911 | 0.848 | 0.955 | 1.06 | -0.479 (inactive) | 2.47 | -0.159
[N-]=[N+]=Nc1ccccc1C[C@]1(C(=O)NCCN2CCOCC2)COC(c2ccc(OCCCO)cc2)=N1 | 0.295 | 1.26 | -0.27 | -0.0786 | 0.722 | 1.55 | 1.39 | 0.706 (inactive) | 0.143 | -0.0994
COc1ccccc1CN1C(=O)c2ccccc2[C@](Cc2ccccc2I)(C(=O)O)[C@@H]1c1ccc(CO)cc1 | -0.689 | 0.387 | 0.0043 | 1.01 | 1.51 | 1.36 | 1.27 | -1.49 (inactive) | -0.262 | 0.305
C=CCOC(=O)[C@@]1(Cc2ccccc2)C[C@H]2CO[C@H](c3ccc(OC)cc3)N2C1=O | -0.442 | 0.366 | -0.12 | 0.252 | 0.0925 | -0.294 | 0.209 | -1.33 (inactive) | -0.135 | 0.0373
CO[C@H]1O[C@H](CO)[C@@H](OC(=O)Nc2ccccc2)[C@H](OC(=O)c2cc3ccccc3[nH]2)[C@H]1OC(=O)c1cc2ccccc2[nH]1 | 0.731 | 0.0889 | 0.0336 | 0.886 | 0.518 | 1.18 | 0.495 | -0.542 (inactive) | 0.219 | -0.0994
O=c1cccc(-c2ccc([N+](=O)[O-])cc2)o1 | -0.164 | -0.0642 | 0.0008 | 0.287 | 0.698 | -0.283 | 0.348 | -0.0029 (inactive) | -0.192 | -0.0263
[N-]=[N+]=NCc1ccccc1C[C@@]1(C(N)=O)N=C(c2ccc(OCCCO)cc2)O[C@@H]1c1ccccc1 | 0.218 | -0.173 | -0.0592 | -0.257 | 0.608 | 2.15 | 1.16 | -1.67 (inactive) | 0.249 | 0.107
CC(c1ccccc1)C(O)C1C=CC2C(=O)N(C)C(=O)C2N1Nc1ccccc1 (stereo not given) | 0.799 | -0.146 | 0.362 | 0.796 | 1.63 | 1.43 | 1.25 | 0.796 (inactive) | 0.814 | 0.0578
CCCCNC(=O)c1ccc(C#CC(C)(C)C)c(OC(C)=O)c1 | -0.769 | 0.212 | -0.132 | 0.572 | 1.04 | 0.158 | 0.865 | 4.66 (inactive) | 0.031 | -0.0994
Cn1cccc1C(O)C1C=CC2C(=O)N(c3ccccc3)C(=O)C2N1Nc1ccccc1 (stereo not given) | -0.236 | 0.401 | 0.137 | 0.925 | 1.71 | 1.91 | 1.17 | 0.687 (inactive) | 0.706 | -0.136
C=CC[C@@]1(C(=O)NCCCOC)N=C(c2ccc(OCCCO)cc2)O[C@@H]1c1ccccc1 | 0.513 | 1.09 | 0.0679 | -0.562 | -0.0215 | 1.84 | 1.15 | -1.24 (inactive) | 0.74 | 0.712
Cc1ccc(S[C@]2(C(=O)NCC(F)(F)F)CC(=O)N(Cc3cc(C(F)(F)F)cc(C(F)(F)F)c3)[C@@H]2c2ccc(CO)cc2I)cc1 | 0.225 | 1.52 | -0.128 | -0.41 | -1.14 | 0.848 | 0.434 | -0.326 (inactive) | -0.666 | -0.409
